{"source": "PubChem BioAssay AID504692", "about": "(The Scripps Research Institute Molecular Screening Center, 2011)", "note": "Screen size: about 340,000 compounds; about 2,000 (0.59%) were called active. For the sample, actives were picked, then their nearest neighbours and some compounds at random. Values without a mark were called inactive. Rule as the data show it: active = activation mostly above about 9.5% (no sharp cut-off); inactive = mostly below about 7.6%.", "data": [{"biological_target": "5-hydroxytryptamine receptor 5A (Homo sapiens) (UniProt P47898)", "sequence (P47898 whole entry, looked up)": "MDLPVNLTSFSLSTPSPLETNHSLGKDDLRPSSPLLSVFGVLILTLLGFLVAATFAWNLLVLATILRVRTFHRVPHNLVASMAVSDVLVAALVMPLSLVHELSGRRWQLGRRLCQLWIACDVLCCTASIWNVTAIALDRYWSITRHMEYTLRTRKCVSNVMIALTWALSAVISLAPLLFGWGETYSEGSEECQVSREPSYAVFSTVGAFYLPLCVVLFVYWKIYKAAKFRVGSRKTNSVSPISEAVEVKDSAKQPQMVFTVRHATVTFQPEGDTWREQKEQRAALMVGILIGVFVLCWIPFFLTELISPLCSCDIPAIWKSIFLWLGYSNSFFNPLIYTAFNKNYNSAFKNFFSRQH", "experiment": "HTR5A agonists in luminescence cell assay, primary screen, counter-screen for OPRM1-OPRD1 heterodimer agonist project, full-deck HTS (AID 504692);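 also: 0% = cells with vehicle only and 100% = reference agonist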", "conditions": "cell-based, at 9.3 µM, hits give high values", "values": [{"smiles": "COc1ccc(N(C(=O)c2cccnc2)S(=O)(=O)c2ccc(OC)c(OC)c2)cc1", "activation": "6.11%"}, {"smiles": "Cc1c(C(=O)OCC(=O)N2CCCC2=O)oc2ccccc12", "activation": "17.4% (active)"}, {"smiles": "COc1cc(OC)c(-n2cc(-c3ccc(Cl)cc3)[nH]c2=O)cc1Cl", "activation": "5.5%"}, {"smiles": "Cn1c(CN2CCOCC2)nc2cc(NC(=O)c3ccc(Cl)cc3)ccc21", "activation": "9.89%"}, {"smiles": "Cc1ccc(Cc2cnc(N)s2)o1", "activation": "-3.06%"}, {"smiles": "COc1c(N2CCN(C(=S)Nc3ccccc3F)C(C)C2)c(F)cc2c(=O)c(C(=O)O)cn(C3CC3)c12", "note": "(centres undefined)", "activation": "-0.11%"}, {"smiles": "CC(=O)c1c(C)[nH]c(C(=O)OCC(=O)Nc2c(C)n(C)n(-c3ccccc3)c2=O)c1C", "activation": "1.57%"}, {"smiles": "O=C(CC(Cc1ccccc1)C(=O)O)NCCc1ccc2c(c1)OCO2", "note": "(centres undefined)", "activation": "0.52%"}, {"smiles": "CC(C)CC(=O)NC(=S)NCc1ccccc1", "activation": "-0.72%"}, {"smiles": "COc1ccc(C2CC(c3cccs3)=Nc3ccccc3S2)cc1OC", "note": "(centres undefined)", "activation": "0.29%"}, {"smiles": "COc1ccc(S(=O)(=O)Nc2cc(C)on2)cc1NC(C)=O", "activation": "1.04%"}, {"smiles": "CC1CC(C)CN(CC(=O)N2c3ccccc3CCc3ccccc32)C1", "note": "(centres undefined)", "activation": "-4.89%"}, {"smiles": "CCOC(=O)c1[nH]c(C)c(C(=O)OCC(=O)N2c3ccccc3CC2C)c1C", "note": "(centres undefined)", "activation": "-1.22%"}, {"smiles": "COc1ccc(C(=O)NC(C)CCc2ccccc2)c(OC)c1", "note": "(centres undefined)", "activation": "3.2%"}, {"smiles": "COC(=O)c1c(NC(=O)C2CC(C)=C(C)CC2C(=O)O)sc2c1CCCCC2", "note": "(centres undefined)", "activation": "5.77%"}, {"smiles": "CCN(CC)CCNC(=O)c1ccc(NC(=O)c2cc(-c3ccncc3)nc3ccccc23)cc1", "activation": "2.22%"}, {"smiles": "CCCN1C(=O)C(NS(=O)(=O)c2ccc(N)cc2)(C(F)(F)F)C(C(=O)OC)=C1C", "note": "(centres undefined)", "activation": "-4.18%"}, {"smiles": "Cc1cc(-c2ccc(C)c(S(=O)(=O)NCCCN(Cc3ccccc3)C(C)C)c2)on1", "activation": "-3.67%"}, {"smiles": "CCOC(=O)c1c(C)[nH]c(C(=O)OCC(=O)N2CCCC2=O)c1C", "activation": "-3.02%"}, {"smiles": "COC(=O)C1=C(O)/C(=C/c2ccc(OCC(=O)Nc3ccccc3)cc2)N=C1C", "activation": "-2.15%"}, {"smiles": "N=c1c2c3c(sc2ncn1CCCN1CCOCC1)CCCCC3", "activation": "6.44%"}, {"smiles": "CCc1ccccc1N1C(=O)C2C3CC(=O)C(c4ccccc43)C2C1=O", "note": "(centres undefined)", "activation": "10.2% (active)"}, {"smiles": "Cc1ccc(CNC(=O)[C@@H](NC(=O)Cc2ccccc2)C(C)C)cc1", "activation": "-1.89%"}, {"smiles": "O=C(/C=C/c1cccc(C(F)(F)F)c1)N1CCN(c2ccccn2)CC1", "activation": "10.6% (active)"}, {"smiles": "c1cc(-c2nn[nH]n2)ccc1CN1CCCCC1", "activation": "19.3% (active)"}, {"smiles": "CCOC(=O)c1cnc2sccn2c1=O", "activation": "21% (active)"}, {"smiles": "CCC(C)NC(=O)CCCc1ccccc1", "note": "(centres undefined)", "activation": "14.8% (active)"}, {"smiles": "Cc1ccccc1CN1CCN(CC(=O)NCc2ccccn2)C1=O", "activation": "16.8% (active)"}, {"smiles": "CCOc1ccc2[nH]c(C(=O)N/N=C/c3cccc(OC)c3OC)cc2c1", "activation": "4.96%"}, {"smiles": "O=C(CSc1nnc(-c2ccc([N+](=O)[O-])cc2)o1)Nc1ccccn1", "activation": "0.96%"}, {"smiles": "Fc1ccccc1OCCSc1nc2ccccc2o1", "activation": "4.15%"}, {"smiles": "Cc1ccc2nc(-c3ccncc3)cc(C(=O)Nc3ccc4c(c3)OCCO4)c2c1", "activation": "12.6% (active)"}, {"smiles": "CNS(=O)(=O)c1cccc(C(=O)OCCCC(=O)c2ccccc2)c1", "activation": "2.3%"}, {"smiles": "Cc1ccc(/C=C2\\CCn3c2nc2cc(C(=O)O)ccc2c3=O)c(C)c1", "activation": "14.2% (active)"}, {"smiles": "O=C(CCS(=O)(=O)c1cccc2nsnc12)N1CCN(c2ccccc2F)CC1", "activation": "5.73%"}, {"smiles": "Cc1cccc(C)c1NC(=O)Nc1ccccc1-n1ccnc1", "activation": "2.52%"}, {"smiles": "Cc1ccc(S(=O)(=O)Nc2nc(CN3CCOCC3)nc3sc(C)c(C)c23)cc1", "activation": "7.7%"}, {"smiles": "CNC(=S)N/N=C/c1ccc(OCc2ccccc2)c(Br)c1", "activation": "14.9% (active)"}, {"smiles": "CC1(C)Cc2cccc(OCC(N)=O)c2O1", "activation": "-7.5%"}, {"smiles": "CCN(CC)C(=O)c1nc[nH]c1C(=O)N(C)Cc1ccccc1", "activation": "-1.14%"}, {"smiles": "O=C(Nc1ccc(Cl)cn1)c1ccc2c(c1)OCCO2", "activation": "1.65%"}, {"smiles": "O=C(OCc1ccc([N+](=O)[O-])cc1)C1CC(=O)N(Cc2ccccc2Cl)C1", "note": "(centres undefined)", "activation": "-0.92%"}, {"smiles": "COc1ccc(S(=O)(=O)N2CCOC2CNC(=O)C(=O)NCc2ccncc2)cc1OC", "note": "(centres undefined)", "activation": "1.9%"}, {"smiles": "CN(CCc1ccccc1)c1ccc([N+](=O)[O-])cn1", "activation": "2.92%"}, {"smiles": "C[C@@H](CN1CCC[C@H]1CN1C(N)=NC[C@@H]1Cc1ccccc1)N1C[C@@H](Cc2ccccc2)N(CCCC2CCCC2)C1=N", "activation": "-7.1%"}, {"smiles": "O=C(CCN1CCCCC1)N=Nc1c(O)[nH]c2ccccc12", "activation": "-0.47%"}, {"smiles": "O=C(Nc1ccncc1)c1cc(-c2ccccn2)nc2ccc(Br)cc12", "activation": "-4.88%"}, {"smiles": "CC(NC(=O)COc1ccc(-c2ccccc2)cc1)C1CCCO1", "note": "(centres undefined)", "activation": "4.73%"}, {"smiles": "COc1ccc(COC(=O)NC(C(=O)O)c2ccccc2)cc1", "note": "(centres undefined)", "activation": "-0.04%"}, {"smiles": "Cc1ccc2nc(-c3ccncc3)cc(C(=O)Nc3ccc(OC(F)F)cc3)c2c1", "activation": "1.14%"}, {"smiles": "C=CCOC(=O)C1=C[C@@H](c2ccc3c(c2)OCO3)C[C@@H](OCCCCO)O1", "activation": "-2.46%"}, {"smiles": "NC(N)=NCCCc1cn(CC(=O)N2CCNCC2)nn1", "activation": "12.4% (active)"}, {"smiles": "CCN(CC)CCNC(=O)CCCCCn1c(=O)[nH]c2cc(C(=O)OC)ccc2c1=O", "activation": "1.57%"}, {"smiles": "Cc1cccc(OC(=O)c2sc3ncn(C)c(=O)c3c2C)c1", "activation": "-4.42%"}, {"smiles": "COc1ccc(/C=C2/CCCc3ccccc3C2=O)cc1", "activation": "-2.8%"}, {"smiles": "CC(=O)Nc1ccc(N2C(=O)C3C4CC(=O)C(c5ccccc54)C3C2=O)cc1", "note": "(centres undefined)", "activation": "-1.72%"}, {"smiles": "CC(=O)COc1ccc2c(-c3ccccc3)cc(=O)oc2c1", "activation": "15.1% (active)"}, {"smiles": "CN(CC(=O)Nc1ccc(F)cc1)CC(=O)Nc1ccc(Cl)c(S(=O)(=O)N2CCOCC2)c1", "activation": "5.23%"}, {"smiles": "Brc1ccc(-c2nn[nH]n2)cc1", "activation": "8.54%"}, {"smiles": "C/C(=N\\NC(=S)NC1CCCCC1)c1ccc(C)o1", "activation": "6.64%"}, {"smiles": "CCC(C)[C@@H](C(=O)N1CCNCC1)n1cc(CCCCN)nn1", "note": "(some centres undefined)", "activation": "-1.58%"}, {"smiles": "CN(C)CCCNC(=S)N1CCC(c2nc3ccccc3[nH]2)CC1", "activation": "11.5% (active)"}, {"smiles": "Cc1ccc2c(c1)C(c1ccccc1)N(C(=O)c1ccc(F)cc1)CC(=O)N2", "note": "(centres undefined)", "activation": "-1.42%"}, {"smiles": "COC(=O)c1c(CCl)noc1C(=O)NC(C)C", "activation": "2.61%"}, {"smiles": "CCNS(=O)(=O)c1ccc(NC(=O)c2cncc(Br)c2)cc1", "activation": "0.87%"}, {"smiles": "CN(CCOc1ccc(Br)cc1)CC(=O)Nc1cccc(S(=O)(=O)NC2=NCCC2)c1", "activation": "12.7% (active)"}, {"smiles": "COc1ccc(C(=O)NCc2ccc(C)cc2)cc1S(=O)(=O)N1CCCC1", "activation": "5.16%"}, {"smiles": "CC(C)(C)c1ccc(C(=O)N2CCC(C(=O)N3CCCCC3)CC2)cc1", "activation": "5.42%"}, {"smiles": "CSc1ccc(S(=O)(=O)NCc2ccc(Cl)cc2)cc1", "activation": "10.3% (active)"}, {"smiles": "O=C(NC(Cc1c[nH]c2ccccc12)C(=O)O)/C(=C/c1ccco1)NC(=O)c1ccccc1", "note": "(centres undefined)", "activation": "0.55%"}, {"smiles": "O=C(CCl)N(Cc1cccc([N+](=O)[O-])c1)c1cccc(Cl)c1", "activation": "40.9% (active)"}, {"smiles": "CCc1nnc(NC(=O)c2cc(S(=O)(=O)N3CCCCC3)ccc2C)s1", "activation": "3.55%"}, {"smiles": "O=C(c1cnc(Cl)c(Cl)c1)N1CCN(S(=O)(=O)c2ccc(F)cc2)CC1", "activation": "-1.02%"}, {"smiles": "O=C(c1cccnc1)N(Cc1ccccc1)C(=O)c1cccnc1", "activation": "5.83%"}, {"smiles": "COc1ccccc1NS(=O)(=O)c1ccc(C(=O)N2CCN(c3ccccc3O)CC2)cc1", "activation": "-0.27%"}, {"smiles": "CN(CC(=O)Nc1ccccc1Cl)C(=O)COc1cccc2c1OC(C)(C)C2", "activation": "2.73%"}, {"smiles": "Cc1cc(C)c(S(=O)(=O)NCC(c2ccc3c(c2)OCO3)N2CCOCC2)c(C)c1", "note": "(centres undefined)", "activation": "-4.07%"}, {"smiles": "C=CCSc1nnc2c(n1)-c1cccc3cccc-2c13", "activation": "-0.69%"}, {"smiles": "O=C(CNCc1cccs1)Nc1cc(S(=O)(=O)N2CCCC2)ccc1Cl", "activation": "-2.05%"}, {"smiles": "CCCCOC(=O)NCN1C(=O)C2C3C=CC(C3)C2C1=O", "note": "(centres undefined)", "activation": "9.49% (active)"}, {"smiles": "O=C(OCC(=O)N1CCCCCC1)c1cnc(Cl)c(Cl)c1", "activation": "-5.36%"}, {"smiles": "CC(=O)Nc1ccc(C(=O)Nc2cccc(S(=O)(=O)NC3=NCCC3)c2)cc1", "activation": "1.89%"}, {"smiles": "Cc1cc(C(=O)OC(C)C(=O)Nc2cccc(S(=O)(=O)N3CCOCC3)c2)c(C)o1", "note": "(centres undefined)", "activation": "1.13%"}, {"smiles": "O=C(O[C@H]1[C@H](Cc2ccccc2)NS(=O)(=O)[C@H]2C[C@@H]3C=C[C@]12O3)c1ccc([N+](=O)[O-])cc1", "activation": "-6.9%"}, {"smiles": "Cn1nc(C(C)(C)C)c([N+](=O)[O-])c1C(N)=O", "activation": "-3.65%"}, {"smiles": "CC(C)CC(=O)N/C(N)=N/c1nc2ccccc2s1", "activation": "22% (active)"}, {"smiles": "CCOc1ccc(NC(=O)c2nc(SCC)ncc2Cl)cc1", "activation": "11.8% (active)"}, {"smiles": "COc1cccc(OCc2nnc3n2N=C(c2ccccc2)C(CC(=O)O)S3)c1", "note": "(centres undefined)", "activation": "1.48%"}, {"smiles": "OCC1(CO)CC2(C1)CC(CO)(CO)C2", "activation": "-2.41%"}, {"smiles": "O=C(NCCS(=O)(=O)c1ccc(Br)cc1)c1ccccc1Cl", "activation": "0.17%"}, {"smiles": "CCOC(=O)c1c(NC(=O)NC(C)(C)C)sc2c1CCN(C)C2", "activation": "-2.16%"}, {"smiles": "c1ccc(-n2nc3ccccc3n2)cc1", "activation": "15.4% (active)"}, {"smiles": "Cc1cc(OCCN2CCCC2)ccc1C(C)C", "activation": "8.01%"}, {"smiles": "Cc1c(C(=O)N2CCCc3ccccc32)oc2ccccc12", "activation": "5.91%"}]}]}
